Data on 67 molecules can be found in the antibiotic and cytotoxicity screens of Wong et al. (2023).

In all, about 39,000 compounds went through this assay and about 3,300 (8.5%) were called active. The sample holds actives, similar compounds and a random draw of the others, so the mix is not that of the screen.

The subject of the assay is HepG2. Briefly: cytotoxicity call (relative viability < 0.9). The settings on record: 10 µM.
Turning to `CC(C)NC(=O)N(C)C[C@H]1Oc2ccc(NC(=O)Nc3ccc4c(c3)OCO4)cc2C(=O)N([C@@H](C)CO)C[C@@H]1C`, the cytotoxicity call was “inactive”.

For `C[C@H]1CCCCO[C@@H](CN(C)C(=O)Nc2ccc(C(F)(F)F)cc2)[C@@H](C)CN([C@@H](C)CO)C(=O)c2cc(NS(=O)(=O)c3ccc(F)cc3)ccc2O1`, the cytotoxicity call is “inactive”.

In the case of `C[C@H](CO)N1C[C@H](C)[C@H](CN(C)S(=O)(=O)c2ccc(F)cc2)Oc2ccc(NC(=O)CCCN(C)C)cc2C1=O`, the cytotoxicity call was “inactive”.

As for `COc1ccc(S(=O)(=O)N(C)C[C@H]2OCCCC[C@H](C)Oc3ccc(NC(=O)Nc4c(C)noc4C)cc3C(=O)N([C@@H](C)CO)C[C@H]2C)cc1`, the cytotoxicity call was “active”.

Consider `C[C@H]1CN([C@@H](C)CO)C(=O)Cc2cc(NC(=O)c3ccncc3)ccc2O[C@H]1CN(C)Cc1ccc(-c2ccccc2)cc1`, for which the cytotoxicity call was “active”.

Consider `C[C@H]1CN([C@@H](C)CO)C(=O)c2cccc(NS(=O)(=O)c3ccccc3)c2O[C@H]1CN(C)Cc1ccc(-c2ccccc2)cc1`, for which the cytotoxicity call was “inactive”.

Take `O=C(CN1CCOCC1)NCC[C@H]1CC[C@@H](NS(=O)(=O)c2ccc(Cl)cc2)[C@@H](CO)O1`: the cytotoxicity call was “inactive”.

For `C[C@H]1CCCCO[C@@H](CN(C)C(=O)CCC(F)(F)F)[C@@H](C)CN([C@@H](C)CO)C(=O)c2cc(NS(=O)(=O)c3ccc(F)cc3)ccc2O1`, the cytotoxicity call was “inactive”.

`O=c1ccn([C@@H]2O[C@H](CO)[C@@H](O)[C@H]2O)c(=O)[nH]1`: the cytotoxicity call is “inactive”.

Turning to `COc1ccc(S(=O)(=O)Nc2ccc3c(c2)C(=O)N([C@H](C)CO)C[C@@H](C)[C@H](CN(C)S(=O)(=O)c2ccc(Cl)cc2)OCCCC[C@@H](C)O3)cc1`, the cytotoxicity call was “inactive”.

As to `C[C@H](CO)N1C[C@H](C)[C@H](CN(C)S(=O)(=O)c2ccc(Cl)cc2)OCCCC[C@H](C)Oc2ccc(NC(=O)Cc3ccccc3)cc2C1=O`, the cytotoxicity call was “inactive”.

For the molecule `CC(C)NC(=O)Nc1cccc2c1O[C@@H](CN(C)Cc1ccc3c(c1)OCO3)[C@@H](C)CN([C@@H](C)CO)C2=O`, the cytotoxicity call is “inactive”.

`Cl.OC(CCN1CCCC1)(c1ccccc1)C1CCCCC1` (stereo not given): the cytotoxicity call is “active”.

On to `CN(C)CC(=O)N[C@H]1CC[C@H](CCNS(=O)(=O)c2ccccc2)O[C@@H]1CO`, for which the cytotoxicity call is “inactive”.

For the molecule `COc1ccc(S(=O)(=O)Nc2cccc3c2O[C@@H](CN(C)S(=O)(=O)c2cccs2)[C@H](C)CN([C@@H](C)CO)C3=O)cc1`, the cytotoxicity call is “inactive”.

As to `C[C@H]1CCCCO[C@H](CN(C)S(=O)(=O)c2ccc(Cl)cc2)[C@@H](C)CN([C@@H](C)CO)C(=O)c2cc(NC(=O)C3CCCCC3)ccc2O1`, the cytotoxicity call was “inactive”.

Consider `C[C@@H]1CN([C@@H](C)CO)C(=O)Cc2cc(NC(=O)CCCCCC(=O)Nc3ccccc3N)ccc2O[C@@H]1CN(C)Cc1ccc(Oc2ccccc2)cc1`, for which the cytotoxicity call was “active”.

Consider `NC(=O)CN1C(=O)C(=O)c2cc(Cl)ccc21`, for which the cytotoxicity call is “inactive”.

Take `COc1ccc(-c2cnc3c(c2)C(=O)N([C@@H](C)CO)C[C@H](C)[C@@H](CN(C)C(=O)Cc2ccccn2)O3)cc1`: the cytotoxicity call is “inactive”.

Regarding `C[C@H]1CCCCO[C@H](CN(C)C(=O)Nc2ccc3c(c2)OCO3)[C@@H](C)CN([C@@H](C)CO)C(=O)c2cc(NC(=O)Nc3cccc4ccccc34)ccc2O1`, the cytotoxicity call was “inactive”.

Consider `CN1CCN(C(=O)C[C@@H]2CC[C@@H]3[C@H](COC[C@H](O)CN3C(=O)Nc3cc(Cl)cc(Cl)c3)O2)CC1`, for which the cytotoxicity call was “inactive”.

Take `O=C(OC1Cc2c(O)cc(O)cc2OC1c1cc(O)c(O)c(O)c1-c1c(C2Oc3cc(O)cc(O)c3CC2OC(=O)c2cc(O)c(O)c(O)c2)cc(O)c(O)c1O)c1cc(O)c(O)c(O)c1` (stereo not given): the cytotoxicity call is “inactive”.

As for `C[C@H]1CCCCO[C@H](CN(C)Cc2ccc(C(F)(F)F)cc2)[C@@H](C)CN([C@@H](C)CO)C(=O)c2cc(NS(=O)(=O)c3ccc(Cl)cc3)ccc2O1`, the cytotoxicity call was “inactive”.

On to `C[C@@H]1CCCCO[C@H](CN(C)CC2CCCCC2)[C@H](C)CN([C@H](C)CO)C(=O)c2cc(NC(=O)Cc3ccccc3)ccc2O1`, for which the cytotoxicity call was “inactive”.

With `COc1ccc(CN(C)C[C@H]2Oc3c(NS(C)(=O)=O)cccc3C(=O)N([C@@H](C)CO)C[C@H]2C)cc1`, the cytotoxicity call is “inactive”.

Consider `Cc1ccc(S(=O)(=O)Nc2cccc3c2O[C@H](CN(C)Cc2ccc(-c4ccccc4)cc2)[C@@H](C)CN([C@@H](C)CO)C3=O)cc1`, for which the cytotoxicity call is “inactive”.

Consider `C[C@@H]1CN([C@@H](C)CO)C(=O)c2cc(NC(=O)CCC(F)(F)F)ccc2O[C@@H](C)CCCCO[C@H]1CN(C)Cc1ccc(Cl)c(Cl)c1`, for which the cytotoxicity call was “inactive”.

Turning to `CC(C)N1C[C@H](C)[C@@H](CN(C)Cc2ccc(Oc3ccccc3)cc2)Oc2c(NC(=O)c3ccccc3)cccc2C1=O`, the cytotoxicity call was “active”.

Regarding `C[C@H]1CN([C@@H](C)CO)C(=O)c2cccc(NC(=O)C3CC3)c2O[C@@H]1CN(C)C(=O)NC1CCCCC1`, the cytotoxicity call was “inactive”.

`CO[C@H]1CN(C)C(=O)c2cc(NS(C)(=O)=O)ccc2OC[C@H](C)N(S(C)(=O)=O)C[C@H]1C`: the cytotoxicity call was “inactive”.

In the case of `C[C@@H]1CCCCO[C@@H](CN(C)Cc2ccc3c(c2)OCO3)[C@@H](C)CN([C@H](C)CO)C(=O)c2cc(NC(=O)Nc3cccc4ccccc34)ccc2O1`, the cytotoxicity call was “inactive”.

Regarding `C[C@H]1CCCCO[C@@H](CN(C)Cc2ccc(C(F)(F)F)cc2)[C@@H](C)CN([C@@H](C)CO)C(=O)c2cc(NS(=O)(=O)c3cccs3)ccc2O1`, the cytotoxicity call was “inactive”.

As for `C[C@@H]1CN([C@@H](C)CO)C(=O)c2cc(NC(=O)Nc3ccccc3)ccc2O[C@@H]1CN(C)C(=O)Nc1ccc(C(F)(F)F)cc1`, the cytotoxicity call is “inactive”.

For `O=C(C[C@H]1CC[C@H]2[C@@H](COC[C@H](O)CN2S(=O)(=O)c2ccc(F)cc2)O1)N[C@H]1CCN(Cc2ccccc2)C1`, the cytotoxicity call is “inactive”.

Consider `C[C@@H]1CCCCO[C@H](CN(C)C(=O)NC2CCCCC2)[C@H](C)CN([C@@H](C)CO)C(=O)c2cc(NC(=O)c3ccncc3)ccc2O1`, for which the cytotoxicity call is “inactive”.

Regarding `C[C@H]1CN([C@@H](C)CO)C(=O)c2cc(NS(=O)(=O)c3cn(C)cn3)ccc2O[C@H]1CN(C)CC1CC1`, the cytotoxicity call was “inactive”.

As for `Cc1noc(C)c1NC(=O)N(C)C[C@@H]1Oc2ccc(NC(=O)c3ccncc3)cc2C(=O)N([C@@H](C)CO)C[C@H]1C`, the cytotoxicity call was “inactive”.

In the case of `CC(C)NC(=O)Nc1cccc2c1O[C@@H](CN(C)Cc1ccc(Oc3ccccc3)cc1)[C@@H](C)CN([C@H](C)CO)C2=O`, the cytotoxicity call was “inactive”.

As for `C[C@@H]1C=CNN1C(=O)c1cccnc1`, the cytotoxicity call was “inactive”.

Consider `C[C@H]1CN([C@@H](C)CO)C(=O)c2cc(NC(=O)Nc3ccc(C(F)(F)F)cc3)ccc2O[C@H]1CN(C)Cc1ccccc1`, for which the cytotoxicity call is “active”.

As for `C[C@H](CO)N1C[C@H](C)[C@@H](CN(C)C(=O)Nc2cccc3ccccc23)Oc2c(NS(=O)(=O)c3ccc(F)cc3)cccc2C1=O`, the cytotoxicity call was “inactive”.

As to `C[C@H]1[C@H]([Si](C)(C)F)[C@@H](CCO)O[C@]12C(=O)N(Cc1ccccc1)c1ccc(N3C(=O)c4ccccc4Oc4ccccc43)cc12`, the cytotoxicity call was “inactive”.

On to `C[C@@H]1CN([C@H](C)CO)C(=O)Cc2cc(NC(=O)c3ccncc3)ccc2O[C@@H]1CN(C)Cc1ccc(-c2ccccc2)cc1`, for which the cytotoxicity call was “active”.

In the case of `COc1ccc(S(=O)(=O)N(C)C[C@@H]2OCCCC[C@H](C)Oc3ccc(NC(=O)c4ccccc4)cc3C(=O)N([C@@H](C)CO)C[C@H]2C)cc1`, the cytotoxicity call was “active”.

Turning to `C[C@@H]1CN([C@H](C)CO)C(=O)c2cc(NS(=O)(=O)c3ccccc3)ccc2O[C@H]1CN(C)S(=O)(=O)c1cn(C)cn1`, the cytotoxicity call was “inactive”.

As to `C[n+]1ccc(CCCO)cc1`, the cytotoxicity call is “inactive”.

`COc1cccc(-c2cnc3c(c2)C(=O)N([C@H](C)CO)C[C@H](C)[C@H](CN(C)S(=O)(=O)c2ccccc2)O3)c1`: the cytotoxicity call is “active”.

In the case of `C[C@@H]1CN([C@H](C)CO)C(=O)c2cc(NC(=O)Cc3ccccc3)ccc2O[C@@H](C)CCCCO[C@H]1CN(C)Cc1ccc(Cl)c(Cl)c1`, the cytotoxicity call was “active”.

On to `C#CC[C@H](c1nc2cc(Cl)ccc2c(=O)n1Nc1ccccc1)N(CCCN)C(=O)c1cccc(Cl)c1F`, for which the cytotoxicity call is “active”.

Regarding `C[C@@H]1CN([C@@H](C)CO)S(=O)(=O)c2ccc(C#Cc3cccnc3)cc2O[C@@H]1CN(C)C(=O)Nc1ccc2c(c1)OCO2`, the cytotoxicity call was “inactive”.

`C[C@@H]1CN([C@H](C)CO)C(=O)Cc2cc(NS(=O)(=O)c3ccccc3)ccc2O[C@@H]1CN(C)Cc1ccc(-c2ccccc2)cc1`: the cytotoxicity call is “inactive”.

For `COc1ccc(S(=O)(=O)N(C)C[C@@H]2OCCCC[C@H](C)Oc3ccc(NC(=O)C4CCCCC4)cc3C(=O)N([C@H](C)CO)C[C@H]2C)cc1`, the cytotoxicity call was “inactive”.

Consider `C[C@@H]1CCCCO[C@@H](CN(C)Cc2ccc(C(=O)Nc3ccccc3N)cc2)[C@@H](C)CN([C@H](C)CO)C(=O)c2cc(NC(=O)Nc3ccccc3)ccc2O1`, for which the cytotoxicity call was “inactive”.

In the case of `O=C(C[C@@H]1CC[C@H]2[C@@H](COC[C@@H](O)CN2C(=O)c2ccccn2)O1)NC1CCC1`, the cytotoxicity call is “inactive”.

In the case of `CCCCN1CC=C[C@@]23O[C@@H]4C=CCCOC(=O)[C@@H]4[C@H]2C(=O)N([C@@H](C)CO)[C@@H]3C1=O`, the cytotoxicity call was “inactive”.

In the case of `CC(C)C(N)C(=O)OCCOCn1cnc2c(=O)[nH]c(N)nc21.Cl` (stereo not given), the cytotoxicity call is “inactive”.

With `C=CCN1C(=O)[C@@]2(O[C@@H](CCO)[C@H]([Si](C)(C)c3ccc(OC)cc3)[C@H]2C)c2cc(N3C(=O)c4cccc5cccc3c45)ccc21`, the cytotoxicity call is “active”.

For the molecule `O=C1OCCN1N=Cc1ccc([N+](=O)[O-])o1`, the cytotoxicity call was “active”.

As for `C[C@H](CO)N1C[C@H](C)[C@H](CN(C)Cc2ccc(C(F)(F)F)cc2)Oc2ccc(NC(=O)Nc3ccccc3)cc2CC1=O`, the cytotoxicity call is “inactive”.

On to `CN1C(=O)c2cc(NC(=O)c3cscn3)ccc2OC[C@@H]2O[C@H](CC(=O)N3CCOCC3)CC[C@H]21`, for which the cytotoxicity call was “inactive”.

For `CC(C)CC#Cc1ccc2c(c1)O[C@H](CN(C)C(=O)c1ccncc1)[C@H](C)CN([C@H](C)CO)S2(=O)=O`, the cytotoxicity call was “inactive”.

In the case of `COc1ccc(CN(C)C[C@H]2OCCCC[C@H](C)Oc3ccc(NC(=O)Cc4ccccc4)cc3C(=O)N([C@H](C)CO)C[C@H]2C)cc1`, the cytotoxicity call is “inactive”.

In the case of `CCNc1nc(OCCO)nc(N(C)C)n1`, the cytotoxicity call is “inactive”.

With `C[C@H](CO)N1C[C@H](C)[C@@H](CN(C)Cc2ccc3c(c2)OCO3)Oc2ccc(NC(=O)CCN3CCOCC3)cc2CC1=O`, the cytotoxicity call was “inactive”.

Turning to `COc1ncc(-c2ccc3c(Nc4cc(Oc5cc(F)cc(F)c5)cc(C(=O)O)c4)c(S(=O)(=O)NC4CC4)cnc3c2)c(OC)n1`, the cytotoxicity call is “inactive”.

Take `C[C@@H]1CN([C@@H](C)CO)C(=O)Cc2cc(NC(=O)Nc3ccc4c(c3)OCO4)ccc2O[C@H]1CN(C)S(C)(=O)=O`: the cytotoxicity call was “inactive”.

As for `NCCCC[C@H](NC(=O)[C@@H]1CCCN1C(=O)[C@@H]1CSSC[C@H](N)C(=O)N[C@@H](Cc2ccccc2)C(=O)N[C@@H](Cc2ccccc2)C(=O)NC(CCC(N)=O)C(=O)N[C@@H](CC(N)=O)C(=O)N1)C(=O)NCC(N)=O` (stereo not given in full), the cytotoxicity call was “inactive”.
